Data as given in PubChem BioAssay AID2501 (Southern Research Specialized Biocontainment Screening …, 2010).
The campaign covered roughly 2,200 compounds. About 1,200 (55%) were called active. The limit is not given here; nearly all actives have IC50 up to about 92 µM. The set was probably picked from earlier hits. The list shows a part of the results.

Experiment: counter assay for TAg ATPase ADP read-out – biochemical, ADP-Hunter, fluorescence, counter-screen (AID 2501);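 also: purified T antigen ATPase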
Settings: series mostly up to 100 µM

| Structure (SMILES) | IC50 |
| --- | --- |
| O=C(O)/C=C/C(=O)Nc1ccc(Cl)cc1C(=O)c1ccccc1 | inactive |
| Cc1ccc(CNC(=O)/C=C/c2ccc(S(=O)(=O)NCc3ccco3)cc2)cc1 | inactive |
| CCOC(=O)NNc1ccc2nonc2c1[N+](=O)[O-] | inactive |
| COc1cc(/C=N/NC(=O)C(=O)NCC2CCCO2)ccc1O (stereo not drawn) | 4.13 µM (active) |
| O=C(NNC(=O)c1ccccc1O)c1ccc(-c2ccc([N+](=O)[O-])cc2)o1 | inactive |
| COc1cc(/C=C(\C#N)C(=O)N2CCCCC2)ccc1O | 5.73 µM (active) |
| O=C(CSC1=NS(=O)(=O)c2ccccc21)Nc1ccccc1 | inactive |
| C(=Nc1ccc(N2CCOCC2)cc1)c1c[nH]c2ccccc12 | 7.55 µM (active) |
| CCCOCC1CC(CCc2nc(=S)[nH][nH]2)C(=O)O1 (stereo not drawn) | inactive |
| COc1cc(/C=N/NC(=O)NC2CCCCC2)ccc1O | 3.75 µM (active) |
| CCOC(=O)c1cnc(Nc2nc3ccccc3o2)nc1CSC(=S)N1CCCCC1 | inactive |
| COc1ccc(OC)c(/C=N/NC(=O)CCc2ccc(O)c(O)c2)c1 | 40.4 µM (active) |
| O=C(CCO)c1ccc(O)cc1 | inactive |
| O=C(CC(=O)N/N=C/c1ccc(O)cc1)N/N=C/c1ccc(O)cc1 | 1.98 µM (active) |
| COc1cc(/C=N/NS(=O)(=O)c2ccc(Br)cc2)ccc1O | 14.6 µM (active) |
| O=C(/C=C/c1ccc(Br)o1)NCc1ccccc1 | inactive |
| O=C1CCN(Cc2ccc(O)cc2)CCN1[C@H](CO)Cc1ccccc1 | inactive |

| Structure (SMILES) | IC50 |
| --- | --- |
| O=C(OCCc1ccccc1)c1cc(O)c(O)c(O)c1 | 29.2 µM (active) |
| O=C(CSc1nnc(CNC(=O)c2ccco2)o1)Nc1ccccc1C(F)(F)F | inactive |
| O=C1CC(=O)N(Cc2ccco2)C(=S)N1 | inactive |
| COc1cccc(/C=N/n2c(-c3cc(C)[nH]n3)n[nH]c2=S)c1O | 13.2 µM (active) |
| Cc1cc(C)c(S(=O)(=O)/N=C2/C=C(SCC(=O)O)C(=O)c3ccccc32)cc1C | inactive |
| O=C(O)c1ccc(-c2ccc(O)c(F)c2)cc1 | 7.49 µM (active) |
| Cc1cc(C)c(S(=O)(=O)Nc2ccc(O)cc2)cc1C | 12.1 µM (active) |
| CCCNC(=O)NS(=O)(=O)c1ccc(Cl)cc1 | inactive |
| CN(C)c1ccc(NC(=O)CN2CCN(CC(=O)Nc3ccc(F)cc3)CC2)cc1 | 9.6 µM (active) |
| Cn1ccnc1SCC(=O)Nc1cccc(C(F)(F)F)c1 | inactive |
| COc1cc(/C=N/NC(=O)C(C)n2nnc3ccccc32)ccc1O (stereo not drawn) | 3.07 µM (active) |
| O=[N+]([O-])c1ccc(S(=O)(=O)N2CCSC2c2ccco2)cc1 (stereo not drawn) | inactive |
| CN(C)c1ccc(NC(=O)COC(=O)CCC(=O)c2ccc(F)cc2)cc1 | 4.64 µM (active) |
| N#C/C(=C\c1ccc(O)c(O)c1)C(=O)NCc1ccccc1 | 7.7 µM (active) |
| CCOc1c(Br)cc(CNc2ccc(N3CCOCC3)cc2)cc1OC | 6.04 µM (active) |
| Cc1c(CCO)c(=O)n(C)n1C(=O)c1ccc(Cl)cc1 | inactive |
